The text below walks through data of PubChem BioAssay (NCI).

Compounds without any hit were thinned out: in the full panel of roughly 83,000, 20% have a hit.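 Assay: single dose, 48 h. Readout: percent growth (0 = no net growth; negative = cell death). Active: <10.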 Unmarked numbers belong to inactive results. Calls of active or inactive are those of the source.

Assay in all cases: NCI-60 one-dose screen, 48 h (100 = growth as untreated, 0 = no growth, -100 = all killed)
Common to all, as to settings: 10 µM unless noted

Assay [1] relates to HCT-15 colon.
Assay [2] relates to HT29 colon.
Assay [3] deals with SNB-75 CNS.
Assay [4] relates to SNB-19 CNS.
For assay [5], the system named is U251 CNS.
The subject of assay [6] is PC-3 prostate.
For assay [7], the system named is SK-MEL-5 melanoma.
Assay [8] deals with UACC-62 melanoma.
Assay [9] concerns LOX IMVI melanoma.
In assay [10] the test system is SK-MEL-28 melanoma.
Assay [11] has as its system SK-MEL-2 melanoma.
For assay [12], the system named is EKVX NSCLC.
The test system of assay [13] is SN12C renal.
The subject of assay [14] is UO-31 renal.
For assay [15], the system named is TK-10 renal.
The test system of assay [16] is ACHN renal.
Assay [17] concerns CAKI-1 renal.
In assay [18] the test system is CCRF-CEM leukemia.
For assay [19], the system named is MOLT-4 leukemia.

For the compound `CN1CCN(CC#CCNC(=O)[C@]23CCC(C)(C)C[C@H]2C2=CC[C@@H]4[C@@]5(C)Cc6c([nH]c7ccccc67)C(C)(C)[C@@H]5CC[C@@]4(C)[C@]2(C)CC3)CC1`, the growth in assay [1] is 39.2%; in assay [2], 7.18% (active); in assay [3], 92.7%; in [4], 79.3%; in [5], 42.7%; in assay [6], 56.7%. Besides, the growth in [7] was 75.1%; in assay [8] it was 95.7%; in assay [9] it was 66.7%; in assay [10] it was 79%; in assay [11] it was 98.3%; in assay [12] it was 83.3%. The growth in assay [13] is 77.8%; in [14] it was 64.2%; in assay [15], 91.8%; in [16] it was 95.3%; in assay [17] it was 87.2%; in [18] it was 48.8%. Moreover, in assay [19], the growth is 31.2%.
`COc1cc2c(cc1[N+](=O)[O-])-c1ccc([N+](=O)[O-])cc1/C2=N/NC(N)=S`: the growth is 72.3% in assay [1]; 48.7% in [2]; 48.7% in [3]; 58.8% in assay [4]; 47.1% in [5]; 58% in [6]. The growth is 63.1% in assay [7]; 36.4% in assay [8]; 43.5% in assay [9]; 95.4% in assay [10]; 87.8% in assay [11]; 68.5% in assay [12]. Also, the growth in assay [13] was 67.1%; in [14], 29.6%; in assay [15], 77.4%; in assay [16], 37.4%; in assay [17], 64.1%; in [18], 56.6%. Further, the growth in assay [19] was 60.1%.
Turning to `COc1ccc(OC)c(/C=C/[C@H]2O[C@@H](C)[C@H](O)[C@@H]2O)c1`, the growth was 103% in [1]; 104% in [2]; 90.2% in assay [3]; 99.4% in [4]; 94% in [5]; 106% in [6]. Moreover, the growth is 103% in assay [7]; 100% in [8]; 99.8% in assay [9]; 102% in [10]; 91.2% in assay [11]; 107% in [12]. Moreover, the growth in assay [13] was 106%; in assay [14], 91.5%; in assay [15] it was 95.7%; in assay [16] it was 106%; in assay [17], 96.9%; in [18], 98.3%. In assay [19], the growth is 93.2%.
For `O=C1c2ccccc2-c2c1c1c(NCCCO)nc3ccccc3c1n2Cc1ccccc1`, the growth in assay [1] was 66%; in assay [2], 5.61% (active); in [3] it was -1.82% (active); in assay [4], 16.7%; in assay [5], 7.89% (active); in assay [6], 33.8%. The growth in [7] was -82.6% (active); in [8], 17.5%; in assay [9], 2.25% (active); in assay [10], -3.55% (active); in assay [11], 48.5%; in [12] it was 17.8%. The growth in [13] was 18.6%; in assay [14], -40.9% (active); in [15], -20.2% (active); in assay [16], 50.1%; in [17], 33.9%; in [18], 36%. In assay [19], the growth was 16.9%.
Consider `O=S(=O)(NCCCNc1nccc(-c2c(-c3cccc(O)c3)nc3occn23)n1)c1ccc(F)cc1`, for which the growth was 90.2% in assay [1]; 36.3% in assay [2]; 104% in assay [3]; 113% in [4]; 95.3% in assay [5]; 81.4% in assay [6]. Besides, the growth in [7] is 35.7%; in assay [8], -1.99% (active); in assay [9], 44.4%; in assay [10], 33.7%; in assay [11], 50.6%; in assay [12], 101%. For the same compound, the growth was 74.9% in assay [13]; 92.1% in assay [14]; 116% in assay [15]; 79.1% in [16]; 72.2% in [17]; 89% in [18]. The growth in assay [19] is 70%.
Turning to `O=S(=O)(O)c1cc(O)c2c(N=Nc3ccc(Nc4ccccc4)c4c(S(=O)(=O)O)cccc34)cc(S(=O)(=O)O)cc2c1`, the growth was 99.1% in assay [1]; 107% in [2]; 96.2% in [3]; 103% in assay [4]; 102% in [5]; 95% in assay [6]. The growth was 109% in [7]; 105% in assay [8]; 96.5% in assay [9]; 111% in assay [10]; 99.7% in [11]; 103% in assay [12]. Besides, the growth in assay [13] was 99.2%; in assay [14], 74.3%; in assay [15], 106%; in [16], 98.5%; in [17] it was 99.4%; in assay [18], 108%. In addition, in [19], the growth was 110%.
For the compound `COc1cc2nc(-c3ccc(C(F)(F)F)cc3)cc(OCCN3CCCC3)c2cc1OC`, the growth in [1] was 67.3%; in assay [2], 66.4%; in assay [3] it was 71.6%; in [4], 88.7%; in [5] it was 76.8%; in assay [6] it was 73.8%. Moreover, the growth was 84.4% in [7]; 93.3% in [8]; 27% in [9]; 78.6% in [10]; 105% in assay [11]; 68.8% in [12]. For the same compound, the growth in [13] is 72.2%; in [14], 54.2%; in [15] it was 92.9%; in assay [16], 84.1%; in assay [17], 68.7%; in [18], 77.8%. In assay [19], the growth was 74.2%.
For the compound `C#CCNC(=O)[C@H](Cc1ccccc1)NC(=O)[C@]12CC[C@@H](C(=C)C)[C@@H]1[C@H]1CC[C@@H]3[C@@]4(C)Cc5c([nH]c6ccccc56)C(C)(C)[C@@H]4CC[C@@]3(C)[C@]1(C)CC2`, the growth in [1] was 101%; in assay [2], 88.8%; in assay [3], 92.9%; in assay [4] it was 90.9%; in assay [5] it was 91.8%; in assay [6], 77.8%. The growth in assay [7] was 102%; in assay [8], 93.2%; in assay [9], 97.4%; in assay [10], 102%; in assay [11] it was 95.5%; in [12] it was 94%. Moreover, the growth is 93.6% in assay [13]; 90.3% in assay [14]; 90.4% in assay [15]; 94.8% in assay [16]; 86.8% in assay [17]; 91.6% in assay [18]. Besides, the growth in assay [19] is 93.7%.
